# Reference: PubChem BioAssay (NCI)
# The panel holds about 83,000 compounds, 20% with a hit somewhere; the sample as a whole holds those more often.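 Each cell line was grown in a 96-well plate and treated with one concentration of compound for 48 hours. Values below 10 were considered active.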 The source made the active and inactive calls.
# Tested on: DU-145 prostate
# Assay: NCI-60 one-dose screen, 48 h (100 = growth as untreated, 0 = no growth, -100 = all killed)
# Conditions: 10 µM unless noted
row,Compound,growth
1,CCCCC1CCCC12NC(=O)NC2=O (centres undefined),109% (inactive)
2,COc1ccc2c(c1)c(-c1nn3cc(-c4cccs4)nc3s1)cn2C,89.7% (inactive)
3,COc1ccc([C@H]2c3cc(OC)c(OC)cc3C=C(C=O)C2CO)cc1OC (some centres undefined),61.9% (inactive)
4,C/C(=N/NC(N)=S)c1sc(Nc2cccc(Cl)c2)nc1C,81.7% (inactive)
5,Cc1cccc2c3c(sc12)C(c1ccc(F)cc1)C(C#N)=C(N)O3 (centres undefined),7.98% (active)
6,COc1cc(C(=O)c2cnc(-c3cccc4[nH]ccc34)[nH]2)cc(OC)c1OC,2.85% (active)
7,COc1ccc(C(=S)N2CCN(c3cccc(C)c3)CC2)cc1OC,90.7% (inactive)
8,CCOC(=O)/C(C#N)=C\Nc1ccc2ncnc(Nc3ccc(Cl)cc3Cl)c2c1,55.9% (inactive)
9,Cc1nn(-c2ccccc2)c(-n2ccnc2)c1/C=N/Nc1nc(-c2ccc(F)cc2)cs1,87.5% (inactive)
10,Cc1cc(=O)oc2cc(OC(=O)N3CCN(C)CC3)ccc12,110% (inactive)
11,COc1cc(/C=C/c2c(C(C)=O)c(C)nc3ccccc23)cc(OC)c1OC,42.1% (inactive)
12,NS(=O)(=O)c1ccc(-n2nc(-c3ccc(Cl)cc3)c3ccccc3c2=O)cc1,111% (inactive)
13,COc1ccc(C(=O)C[C@]2(O)C(=O)Nc3c(Cl)ccc(Cl)c32)cc1,21.7% (inactive)
14,O=c1[nH][n+](-c2ccc(Br)cc2)no1,57.9% (inactive)
15,COc1cc2cc(Oc3ccc(NC(=O)Nc4ccc(Cl)c(Cl)c4)cc3)c(C)nc2cc1OCCN1CCOCC1,99.6% (inactive)
16,C#C[C@]1(O)CC[C@H]2[C@@H]3CC=C4c5sc(Nc6ccccc6)nc5CC[C@]4(C)[C@H]3CC[C@@]21C,16.2% (inactive)
17,CCCCCCCCCCCCCCCCCCOc1ccc(CC(=O)OCC[N+](C)(C)C)cc1,99.9% (inactive)
18,Cc1ccc(-c2nc3c(c(-c4ccccc4)nn3-c3ccccc3)c(-c3ccc(O)cc3)c2C#N)cc1,60.5% (inactive)
19,CN(C)CCS(=O)(=O)Nc1cc(-c2ccc3ncc(C#N)c(Nc4ccc(F)c(Cl)c4)c3c2)cnc1Cl,-10.3% (active)

row,Compound,growth
1,O=C(Nc1ccc(I)cc1F)c1cc(I)ccc1O,21.2% (inactive)
2,C/C=C(\C)C(=O)N[C@H]1[C@@H](OC(C)=O)C[C@]2(C)C3CC[C@@]4(C)C(CC[C@@H]4C(C)N(C)C)C3CCC2[C@H]1O (some centres undefined),87.4% (inactive)
3,COc1ccc2[nH]c(-c3ccccc3)c(/C=C(\C#N)S(=O)(=O)c3ccccc3)c2c1,70.1% (inactive)
4,NCCNc1nc2ccccc2c2c(=O)c3cccc(F)c3sc12,37% (inactive)
5,Nc1nc2ccccc2c2c(=O)c3cc(F)ccc3sc12,104% (inactive)
6,O=C1CN(CCN2CC(=O)N(Cc3ccccc3)C(=O)C2)CC(=O)N1Cc1ccccc1,117% (inactive)
7,COc1ccc(-c2[nH]c3ccc(OC)cc3c2/C=C(\C#N)S(=O)(=O)c2ccccc2)cc1,17.3% (inactive)
8,CN1C(=O)N(C)C2Nn3c(s/c(=C\c4ccccc4)c3=O)=NC21 (centres undefined),106% (inactive)
9,Nc1ccc(Sc2ccc([N+](=O)[O-])c3nonc23)cc1,97.3% (inactive)
10,CS(=O)(=O)Nc1cc(-c2ccc3ncnc(Nc4cccc(Cl)c4F)c3c2)cnc1Cl,63% (inactive)
11,CCCCNC(=O)Oc1ccc(/C(=C(\C)c2ccc(Cl)cc2)c2ccc(OCCN3CCCCC3)cc2)cc1,90.4% (inactive)
12,CCCSc1nc2ccc(C)cc2cc1/C=[N+](\[O-])c1ccccc1,42% (inactive)
13,C[C@H]1[C@H]2[C@H]3CC[C@@H]4[C@@]5(C)CC[C@H](O)C(C)(C)[C@@H]5CC[C@@]4(C)[C@]3(C)CC[C@]23CO[C@]1(C)[C@@H](C(=O)/C=C\c1cccnc1)C3,73.9% (inactive)
14,Cc1onc2c(-c3ccccc3)n[nH]c(=O)c12,110% (inactive)
15,COc1cc(/C=C/C(=O)/C=C/c2cc(OC)c3c(c2OC)OCO3)c(OC)c2c1OCO2,28.3% (inactive)
16,O=C1/C(=C/c2ccccc2[N+](=O)[O-])Oc2ccc(O)c(O)c21,32.5% (inactive)
17,CC1=C(C)C(=O)C(Nc2cccc(C(=O)OC(C)(C)C)c2)=C(Br)C1=O,109% (inactive)
18,NS(=O)(=O)c1ccc(N=Nc2ccc(-c3nn4cc(-c5ccccc5)nc4s3)cc2)cc1,108% (inactive)

# Tested on: K-562 leukemia
# Assay: as above
# Conditions: 10 µM unless noted
row,Compound,growth
1,CCCCC1CCCC12NC(=O)NC2=O (centres undefined),127% (inactive)
2,COc1ccc2c(c1)c(-c1nn3cc(-c4cccs4)nc3s1)cn2C,51% (inactive)
3,COc1ccc([C@H]2c3cc(OC)c(OC)cc3C=C(C=O)C2CO)cc1OC (some centres undefined),20.1% (inactive)
4,C/C(=N/NC(N)=S)c1sc(Nc2cccc(Cl)c2)nc1C,68.7% (inactive)
5,Cc1cccc2c3c(sc12)C(c1ccc(F)cc1)C(C#N)=C(N)O3 (centres undefined),8.65% (active)
6,COc1cc(C(=O)c2cnc(-c3cccc4[nH]ccc34)[nH]2)cc(OC)c1OC,8.88% (active)
7,COc1ccc(C(=S)N2CCN(c3cccc(C)c3)CC2)cc1OC,25.5% (inactive)
8,CCOC(=O)/C(C#N)=C\Nc1ccc2ncnc(Nc3ccc(Cl)cc3Cl)c2c1,59.7% (inactive)
9,Cc1nn(-c2ccccc2)c(-n2ccnc2)c1/C=N/Nc1nc(-c2ccc(F)cc2)cs1,38.8% (inactive)
10,Cc1cc(=O)oc2cc(OC(=O)N3CCN(C)CC3)ccc12,90.3% (inactive)
11,COc1cc(/C=C/c2c(C(C)=O)c(C)nc3ccccc23)cc(OC)c1OC,13.8% (inactive)
12,NS(=O)(=O)c1ccc(-n2nc(-c3ccc(Cl)cc3)c3ccccc3c2=O)cc1,84.2% (inactive)
13,COc1ccc(C(=O)C[C@]2(O)C(=O)Nc3c(Cl)ccc(Cl)c32)cc1,13.6% (inactive)
14,O=c1[nH][n+](-c2ccc(Br)cc2)no1,10.9% (inactive)
15,COc1cc2cc(Oc3ccc(NC(=O)Nc4ccc(Cl)c(Cl)c4)cc3)c(C)nc2cc1OCCN1CCOCC1,39.2% (inactive)
16,C#C[C@]1(O)CC[C@H]2[C@@H]3CC=C4c5sc(Nc6ccccc6)nc5CC[C@]4(C)[C@H]3CC[C@@]21C,9.63% (active)
17,CCCCCCCCCCCCCCCCCCOc1ccc(CC(=O)OCC[N+](C)(C)C)cc1,47.7% (inactive)
18,Cc1ccc(-c2nc3c(c(-c4ccccc4)nn3-c3ccccc3)c(-c3ccc(O)cc3)c2C#N)cc1,22.3% (inactive)
19,CN(C)CCS(=O)(=O)Nc1cc(-c2ccc3ncc(C#N)c(Nc4ccc(F)c(Cl)c4)c3c2)cnc1Cl,6.62% (active)

row,Compound,growth
1,O=C(Nc1ccc(I)cc1F)c1cc(I)ccc1O,7.64% (active)
2,C/C=C(\C)C(=O)N[C@H]1[C@@H](OC(C)=O)C[C@]2(C)C3CC[C@@]4(C)C(CC[C@@H]4C(C)N(C)C)C3CCC2[C@H]1O (some centres undefined),50.2% (inactive)
3,COc1ccc2[nH]c(-c3ccccc3)c(/C=C(\C#N)S(=O)(=O)c3ccccc3)c2c1,5.1% (active)
4,NCCNc1nc2ccccc2c2c(=O)c3cccc(F)c3sc12,17.2% (inactive)
5,Nc1nc2ccccc2c2c(=O)c3cc(F)ccc3sc12,107% (inactive)
6,O=C1CN(CCN2CC(=O)N(Cc3ccccc3)C(=O)C2)CC(=O)N1Cc1ccccc1,107% (inactive)
7,COc1ccc(-c2[nH]c3ccc(OC)cc3c2/C=C(\C#N)S(=O)(=O)c2ccccc2)cc1,19.8% (inactive)
8,CN1C(=O)N(C)C2Nn3c(s/c(=C\c4ccccc4)c3=O)=NC21 (centres undefined),92.8% (inactive)
9,Nc1ccc(Sc2ccc([N+](=O)[O-])c3nonc23)cc1,26.7% (inactive)
10,CS(=O)(=O)Nc1cc(-c2ccc3ncnc(Nc4cccc(Cl)c4F)c3c2)cnc1Cl,53.4% (inactive)
11,CCCCNC(=O)Oc1ccc(/C(=C(\C)c2ccc(Cl)cc2)c2ccc(OCCN3CCCCC3)cc2)cc1,21.6% (inactive)
12,CCCSc1nc2ccc(C)cc2cc1/C=[N+](\[O-])c1ccccc1,40.4% (inactive)
13,C[C@H]1[C@H]2[C@H]3CC[C@@H]4[C@@]5(C)CC[C@H](O)C(C)(C)[C@@H]5CC[C@@]4(C)[C@]3(C)CC[C@]23CO[C@]1(C)[C@@H](C(=O)/C=C\c1cccnc1)C3,18% (inactive)
14,Cc1onc2c(-c3ccccc3)n[nH]c(=O)c12,69.8% (inactive)
15,COc1cc(/C=C/C(=O)/C=C/c2cc(OC)c3c(c2OC)OCO3)c(OC)c2c1OCO2,12.4% (inactive)
16,O=C1/C(=C/c2ccccc2[N+](=O)[O-])Oc2ccc(O)c(O)c21,17.2% (inactive)
17,CC1=C(C)C(=O)C(Nc2cccc(C(=O)OC(C)(C)C)c2)=C(Br)C1=O,0% (active)
18,NS(=O)(=O)c1ccc(N=Nc2ccc(-c3nn4cc(-c5ccccc5)nc4s3)cc2)cc1,93.5% (inactive)
